Screening results from PubChem.
Not all results are given here.
aSyn UTR act: Activators working through SNCA 5'UTR binding (MLPCN). alpha-synuclein 5'UTR reporter, activators screen. activity score, % (tested at 7.5 µM), hits read low. 7.1% of 300,000 active; in the data active means activity score below about -60%
Numbers without * were called inactive.

SMILES	aSyn UTR act
Cc1ccc(Nc2nc(C)cs2)cc1	-125*
O=C(NCc1cc2ccccc2[nH]1)c1ccccc1F	-81*
c1ccc(-n2cnnc2SCc2nc3ccccc3s2)cc1	-146*
CCOC(=O)c1c(C)nc2sc(C(=O)Nc3ccc(C(C)=O)cc3)c(N)c2c1-c1ccc(OC)cc1	-90*
Cc1ccc(NC(=O)c2cc3nc(C)cc(C)n3n2)cc1	-82*
CCc1ccc(NC(=O)c2n[nH]c(=O)c3ccccc23)cc1	-84*
N#C/C(=N\Nc1ccc(F)cc1)C(=N)N1CCCCC1	-111*
c1ccc(-c2cnnc(-c3ccccn3)n2)cc1	-133*
Nc1ccccc1C#CC(=O)c1ccccc1	-90*
c1ccc(Sc2ncnc3c2oc2ccccc23)nc1	-195*
Cc1cc(C)c2nc(N(CCCN(C)C)C(=O)C3=COCCO3)sc2c1	-91*
CCOc1ccc(NC(c2ccccn2)c2oc(CO)cc(=O)c2O)cc1 (configuration not stated)	-104*
COC(=O)c1ccc(-c2ccc(F)cc2)nc1C	-192*
CN(c1ccc(O)cc1)S(=O)(=O)c1ccc2ccccc2c1	-111*
CNc1ccccc1C(=O)OCC(=O)c1ccccc1	-71*
CCN(C(=O)c1ccco1)c1nc(-c2ccc(OC)cc2)cs1	-159*
COc1ccc(C(=O)NCCC2=CCCCC2)cc1	57
CC(C)OC(=O)/C(C#N)=C/c1cn(Cc2ccccc2)c2ccccc12	75
CCOc1ccc(OCc2ccc(C(=O)NC(C)(C)C)o2)cc1	-70*
O=C1c2cccc3cc([N+](=O)[O-])cc(c23)C(=O)N1CCN1CCCC1	98
CC(/C=C/c1ccccc1)=N\Nc1ccccc1[N+](=O)[O-]	-150*
CCc1nnc(NC(=O)c2ccc(N(C)S(=O)(=O)c3ccccc3)cc2)s1	-129*
COC(=O)c1ccc(COC(=O)c2nn(C)c(=O)c3ccccc23)cc1	-64*
O=C(O)c1ccc2oc(SCC(=O)N3CCCCC3)nc2c1	-88*
Fc1ccccc1Nc1nc2ccccc2n2nnnc12	-146*
SMILES	aSyn UTR act
CCOC(=O)c1sc(NC(=S)NC(=O)c2ccccc2)nc1C	-216*
O=[N+]([O-])c1ccccc1/C=C/c1ccc2ccccc2n1	-138*
CC(C)c1ccc2nc3sc(C(=O)N4CCc5ccccc5C4)c(N)c3cc2c1	-62*
O=C(NC(=S)Nc1cccc(O)c1)c1ccco1	-131*
CCCC(=O)N1c2ccccc2C(=C2SC(C(=O)OC)=C(C(=O)OC)S2)C(=S)C1(C)C	-88*
Cc1ccccc1C(=O)O/N=C/c1c(N2CCOCC2)n(C)c2ccccc12	87
Cc1ccc(O)c(NC(=O)c2cc(-c3ccccc3Cl)on2)c1	-173*
COc1cc(NC(=O)CN2CCC(C)CC2)c(C)cc1[N+](=O)[O-]	-82*
Cc1ccc(NC(=O)CNC(C)c2ccccc2)cc1 (configuration not stated)	-73*
CSC1=NNC(c2ccc(C(C)(C)C)cc2)=NN1	-106*
CCC(NC(=O)c1cc(COc2ccc(OC)cc2Cl)on1)c1ccncc1 (configuration not stated)	-71*
CCN(CC)c1cc(C)c2cc(NC(=O)c3ccccc3OC)ccc2n1	-75*
Clc1ccc(/C=N/NC2=Nc3cccc4cccc2c34)cc1	-191*
Cc1ccc(-c2csc(NC(=O)c3ccc(F)cc3)c2C(=O)O)cc1	-105*
O=C(CSc1nnc2ccccn12)Nc1cccc(-c2nc3ccccc3s2)c1	-134*
Cc1cc(NCc2ccccn2)nc2ccccc12	-87*
O=C(Nc1ccc2c(c1)OCO2)C1CCN(S(=O)(=O)c2cccs2)CC1	-64*
Cc1ccccc1CNC(=O)Nc1ccc(Cl)cc1	-110*
CC(C)n1cnc2cc(NCc3nc4ccccc4n3C)ccc21	-115*
CN(C)/C=N/c1sc2c(c1C#N)CCCCC2	-124*
COCCNc1nnc(SC(C)C(=O)Nc2ccc(-c3nc4ccc(C)cc4s3)cc2)s1 (configuration not stated)	-79*
COc1ccccc1CNC(=O)CSc1ccccc1	-100*
CCCC(=O)Nc1nc2ccc(OCC)cc2s1	-105*
Nc1nc(NCCOCCO)nc(NC2CCCCC2)c1[N+](=O)[O-]	68
c1ccc(NC2=Nc3ccccc3CC2)cc1	-179*
SMILES	aSyn UTR act
COc1cccc(C(=O)Nc2ccc3[nH]c(=O)[nH]c3c2)c1OC	68
CC(C)(C)n1ncc2c(=O)n(CC(=O)c3ccc(Cl)cc3)cnc21	-197*
COc1cc2c(cc1NC(=O)Cc1ccc(C)cc1)oc1ccccc12	-130*
CCOc1ccc(C(=O)COC(=O)Cc2n[nH]c(=O)c3ccccc23)cc1	-87*
CCOC(=O)/C(C#N)=C/Nc1ccccc1OC	-122*
COCc1nc(-c2ccc(-c3ccccc3)nc2OC)no1	-100*
CC1(C)CC(NC(=O)COc2ccccc2Cl)CC(C)(C)N1	-66*
C/C(=C/c1oc2ccc(O)cc2c1[N+](=O)[O-])N(C)C	-96*
O=C(N/N=C/c1cccs1)c1cc(-c2cccc3ccccc23)n[nH]1	-104*
CC1CCc2nc(/C(C#N)=C/c3ccncc3)sc2C1 (configuration not stated)	-114*
CCCS(=O)(=O)c1nc(S(=O)(=O)c2ccc(C)cc2)c(N2CCN(C)CC2)s1	-69*
Cc1ccc(Nc2nc(-c3cccnc3)nc3ccccc23)cc1	-95*
CCOc1ccc2c(c1)OC(c1ccc(OC)cc1)(C(F)(F)F)NC2=O (configuration not stated)	96
O=C(CSc1nc2ccccc2s1)N1CCCCC1	-110*
COCCCNC(=S)NC(=O)c1ccc(C)cc1	-125*
CCCc1ccc(-c2cc(C(=O)NC3=NCCS3)c3ccccc3n2)cc1	-191*
Nc1ccc(-c2nc3ccc(N)cc3[nH]2)cc1	-62*
C1=Nc2ccccc2CN1c1ccccc1	-120*
CCNC(=O)COc1ccc(-c2ccccc2)cc1	-116*
O=C(N/N=C/c1ccnc2ccccc12)c1ccccc1O	-62*
Cc1cc(NC(=O)c2ccc(Cl)cc2)no1	-107*
CCOC(=O)C(C)Oc1cccc2c(=O)n(CC(=O)NCc3ccc4c(c3)OCO4)ccc12 (configuration not stated)	65
COc1ccc(COc2ccc3c(C)cc(=O)oc3c2)cc1	-131*
c1c2c(cc3sc(N4CCOCC4)nc13)OCCO2	94
Nn1c(SCc2c(F)cccc2F)nnc1-c1ccccn1	-159*
SMILES	aSyn UTR act
c1cnc(SCCCOc2ccc3ccccc3c2)nc1	-68*
Cc1ccc(NC(=O)CCC(=O)c2cccs2)c(O)c1	-80*
O=C(Nc1ccccn1)c1ccc(-c2ccccc2)cc1	63
Cc1cccnc1N(C(=O)Nc1cccc(Cl)c1)C1=NCC(C)(C)S1	-66*
CCC(c1nnnn1CCc1ccccc1)N(Cc1ccco1)Cc1cc2c(C)ccc(C)c2[nH]c1=O (configuration not stated)	44
Cc1cccn2c(=O)c3cc(C(=O)NCCN4CCOCC4)c(=N)n(CCc4ccccc4)c3nc12	-128*
COc1ccc(/C=C2\CCn3c2nc2ccccc2c3=O)cc1OC	-256*
O=C(N/N=C/c1cccc(F)c1)c1c(O)c2c([nH]c1=O)CCCC2	-137*
O=C(Nc1nc(-c2cc(Cl)sc2Cl)cs1)c1ccccc1	-85*
O=C(NCc1ccncc1)C(=O)N/N=C/c1ccc(OCc2ccccc2)cc1	-93*
Cc1ccc(C)c(OCc2cc(C(=O)N3C[C@@H](C)O[C@@H](C)C3)no2)c1	-131*
O=[N+]([O-])c1ccc(/C=C/c2ccncc2)cc1	-71*
Cc1ccc(C(=O)CCC(=O)Nc2ncccc2O)cc1	-70*
COc1cc2c(cc1NCc1ccccn1)oc1ccccc12	-154*
COc1cc(N)ccc1NC(=O)c1cc2ccccc2o1	-136*
